Values joined by “and” are separate entries in the source; they are usually repeats but may differ in a detail not shown here. Identical values can stand only once. Active and inactive are the calls of the source. Unless noted, no rule for the calls is given here.
How the values were obtained:
[1] = test system: Wnt5a (protein binding on small-molecule microarray); experiment: Wnt5a binders on small-molecule microarray, primary screen, biophysical, 635/667 nm fluorescence (AID 1142); settings: 635 nm fluorescence, higher = more signal;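 also: fluorescence read at 667 nm with signal to noise per printed feature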
[2] = cell viability in Huh7 cells, primary screen, cytotoxicity control for HCV replication inhibitor project, CellTiter-Glo luminescence, basal, 48 h (AID 1143); settings: Huh7 HCV replicon, CellTiter-Glo luminescence, 48 h, higher = more signal, called active from +8 up or from −8 down unless noted;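 also: Huh7 hepatoma cells carrying a hepatitis C replication reporter with no stimulus; test concentration not given here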
[3] = P. aeruginosa biofilm formation inhibitors, primary screen, PAO1 strain, BacTiter-Glo luminescence, LB-PBS (AID 1144); settings: 12 h, higher = more signal
[4] = CREB reporter modulators without forskolin, primary screen, cell-based, PC12, CRE-LacZ reporter, unstimulated (AID 1145); settings: no forskolin, luminescence, 4.5 h; higher = more signal, called active from +8 up or from −8 down unless noted
[5] = CREB reporter modulators under forskolin, primary screen, cell-based, PC12, CRE-LacZ reporter, forskolin-stimulated (AID 1146); settings: luminescence, 4.5 h; higher = more signal, called active from +8 up or from −8 down unless noted;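 also: PC12 cells with 6xCRE LacZ reporter stimulated by forskolin 10 µM; beta-galactosidase reporter signal reflecting CREB driven transcription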
[6] = molecular target: Streptavidin (Streptomyces avidinii) (UniProt P22629); experiment: streptavidin binders on small-molecule microarray, primary screen, artefact control for SMM compound annotation, biophysical, 635/667 nm fluorescence (AID 1147); settings: streptavidin binding, higher = more signal;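 also: signal reflects streptavidin binding to arrayed compounds as a control protein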
Sequence of Streptavidin (Streptomyces avidinii) (P22629 whole entry, looked up): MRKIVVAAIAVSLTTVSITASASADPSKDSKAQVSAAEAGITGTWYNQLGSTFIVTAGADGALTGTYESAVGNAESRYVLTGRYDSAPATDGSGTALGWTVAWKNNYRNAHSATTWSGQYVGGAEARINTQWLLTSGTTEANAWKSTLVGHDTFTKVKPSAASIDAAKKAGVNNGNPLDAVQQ

[7] = small-molecule binders of probe aInhba, primary screen, biochemical, small-molecule microarray, 635/667 nm fluorescence (AID 1148); settings: higher = more signal; small-molecule microarray, probe aInhba, fluorescence unless noted;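 also: score merges 667nm spot fluorescence with signal-to-noise for antibody binding to printed compounds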
Torsin-1A (Homo sapiens) [8] = molecular target: Torsin-1A (Homo sapiens) (UniProt O14656); experiment: torsin A binders from cell lysate, primary screen, small-molecule microarray, wild-type, 635/667 nm (AID 1149); settings: COS7 hTOR1A-WT lysate, 635 nm fluorescence, higher = more signal
Sequence of Torsin-1A (Homo sapiens) (O14656 whole entry, looked up): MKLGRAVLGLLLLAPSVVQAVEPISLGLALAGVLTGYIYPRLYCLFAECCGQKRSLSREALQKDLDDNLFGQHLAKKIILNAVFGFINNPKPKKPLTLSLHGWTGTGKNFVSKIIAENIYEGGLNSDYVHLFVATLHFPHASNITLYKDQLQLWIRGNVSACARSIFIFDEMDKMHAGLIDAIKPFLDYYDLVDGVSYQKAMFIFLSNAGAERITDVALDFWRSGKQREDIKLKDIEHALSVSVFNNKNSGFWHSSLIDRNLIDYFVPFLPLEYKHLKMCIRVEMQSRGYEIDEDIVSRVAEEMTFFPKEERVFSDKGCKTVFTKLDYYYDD

Torsin-1A (Homo sapiens) [9] = molecular target: Torsin-1A (Homo sapiens) (UniProt O14656); experiment: small-molecule binders of mutant TOR1A in lysate, primary screen, cell lysate, small-molecule microarray, COS7 lysate, 635/667 nm fluorescence (AID 1150); settings: COS7 hTOR1A mutant lysate, 635 nm fluorescence, higher = more signal;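 also: score pools 667 nm emission and signal to noise measuring lysate protein binding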
[10] = test system: Sonic hedgehog protein (Shh); experiment: small-molecule binders of Shh protein, primary screen, biochemical, small-molecule microarray, 635/667 nm fluorescence (AID 1151); settings: small-molecule microarray binding, 635 nm fluorescence; higher = more signal;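 also: Shh protein binding to compounds spotted on small-molecule microarray slides; score combines spot fluorescence intensity with signal-to-noise across triplicate slides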

SMILES	composite z-score [1]	z-score [2]	z-score [3]	z-score [4]	z-score [5]	composite z-score [6]	composite z-score [7]	composite z-score (Torsin-1A (Homo sapiens) [8])	composite z-score (Torsin-1A (Homo sapiens) [9])	composite z-score [10]
CCCc1cc2c(n1Cc1ccco1)C(C)C1CN(C(=O)c3ccccc3)C(C)(C(=O)OC)C21 (stereo not given)	0.326	-2.79 (inactive)	0.666 (inactive)	0.394 (inactive)	0.718 (inactive)	1	0.173	0.556	0.944	0.357
COC(=O)[C@@]1(Cc2ccc(F)cc2)[C@H]2c3cc(C(=O)N(C)C)[nH]c3C[C@H]2CN1C(=O)c1ccccc1	0.163	-0.108 [setting not given] (inactive)	0.208 (inactive)	-0.754 [setting not given] (inactive)	-0.0669 [setting not given] (inactive)	0.134	0.143 [setting not given]	0.181	0.252	-0.879
CN1CCC(c2ccc(CO)cc2)=CC1C1CC1 (stereo not given)	-0.103	-0.209 (inactive)	0.656 (inactive)	3.78 (inactive)	0.54 (inactive)	-0.333	-0.101	0.309	0.431	1.85
OCc1ccc(C2=CC(c3cccs3)N(Cc3cccc(OC(F)(F)F)c3)CC2)cc1 (stereo not given)	0.136	-4.06 (inactive)	1.28 (inactive)	1.54 (inactive)	-0.162 (inactive)	-0.0232	-0.0719	0.761	1.16	1.05
COc1cc2c(cc1O)C(C)N(C)CC2 (stereo not given)	-0.0967	0.639 (inactive)	0.67 (inactive)	0.0655 (inactive)	-0.497 (inactive)	0.0031	-0.0468	-0.638	-0.744	-0.12
COC(=O)[C@@]1(Cc2ccccc2)[C@H]2c3cc(C(=O)N(C)C)n(C)c3C[C@H]2CN1C(=O)c1ccccc1	0.253	-0.782 (inactive)	0.323 (inactive)	0.194 (inactive)	0.189 (inactive)	1.78	0.0091	0.0264	1.51	-0.916
C[C@@H]1OC=C2[C@@H](O)[C@H]3O[C@H]3C(=O)[C@]23[C@H]1[C@H]1C2=C([C@@H](O)[C@H]4O[C@H]4C2=O)[C@@H]3O[C@@H]1C	-0.0894	0.612 (inactive)	0.389 (inactive)	1.01 (inactive)	1.04 (inactive)	-0.0542	-0.206	0.924	0.419	0.881
CCCc1cc2c(n1Cc1ccc(C)cc1)C(C)C1CN(C(=O)c3ccccc3)C(C)(C(=O)OC)C21 (stereo not given)	0.667	-2.69 (inactive)	0.426 (inactive)	1.53 (inactive)	1.57 (inactive)	1.23	0.643	0.55	1.06	-0.2
CCCC=C(CCC)[C@@H](NP(=O)(c1ccccc1)c1ccccc1)c1ccccc1	-0.0444	-0.411 (inactive)	0.168 (inactive)	0.201 (inactive)	0.89 (inactive)	0.821	-0.168	0.364	0.368	-0.0623
CCc1cc2c(nc1CC)CCN(CCC(C)=NOC)C2	0.148	-0.295 (inactive)	-1.01 (inactive)	1.82 (inactive)	-0.26 (inactive)	0.496	-0.0645	1.23	1.57	1.05
CC1N(P(=O)(c2ccccc2)c2ccccc2)CC(O)(c2ccccc2)CC12CC2 (stereo not given)	-0.025 and -0.0606	-0.601 (inactive) and -2.65 (inactive)	0.693 (inactive) and 0.00162 (inactive)	0.0075 (inactive) and -0.179 (inactive)	0.84 (inactive) and 0.498 (inactive)	-0.586 and 0.107	-0.0589 and 0.475	-1.12 and -0.311	0.699 and 0.319	-0.649 and -1.4
COC(=O)[C@H]1C(=O)c2ccccc2O[C@@](C(=O)OC)(c2ccccc2)[C@@H]1c1ccccc1	0.107	-1.35 (inactive)	0.352 (inactive)	-0.523 (inactive)	1.24 (inactive)	-0.37	0.177	0.0049	0.0856	0.0053
C[C@H]1O[C@H]2C3=C(C(=O)[C@@H]4O[C@@H]4[C@@H]3O)[C@@H]1[C@@H]1[C@@H](C)OC=C3[C@@H](O)[C@H]4O[C@H]4C(=O)[C@]312	-0.176	-3.24 (inactive)	-1.61 (inactive)	1.65 (inactive)	1.76 (inactive)	-0.418	-0.208	0.251	-0.306	0.534
COC(=O)[C@@]1(Cc2ccccc2)[C@H]2c3cc(C(=O)N(C)C)[nH]c3C[C@H]2CN1C(=O)c1ccccc1	0.155	-0.167 (inactive)	-0.0166 (inactive)	-0.368 (inactive)	-0.897 (inactive)	-0.033	-0.147	-0.816	-0.317	-0.836
C=C(CC1(C(C)NP(=O)(c2ccccc2)c2ccccc2)CC1)c1ccccc1 (stereo not given)	0.41	-2.48 (inactive)	-0.917 (inactive)	0.0109 (inactive)	1.49 (inactive)	0.416	0.122	-1.03	0.0087	0.0881
CCOC(=O)[C@H]1CC=C2C(=O)Oc3ccc(Br)cc3[C@@H]21	-0.707	-0.87 (inactive)	-0.301 (inactive)	0.0331 (inactive)	34.1 (active)	0.307	-0.128	0.0083	0.127	-0.968

SMILES	composite z-score [1]	z-score [2]	z-score [3]	z-score [4]	z-score [5]	composite z-score [6]	composite z-score [7]	composite z-score (Torsin-1A (Homo sapiens) [8])	composite z-score (Torsin-1A (Homo sapiens) [9])	composite z-score [10]
CCOC(=O)[C@H]1CC=C2C(=O)Oc3ccccc3[C@@H]21	-0.652	-1.22 (inactive)	-0.473 (inactive)	-0.228 (inactive)	1.7 (inactive)	-0.521	-0.0405	-2.41	-1.59	-0.528
COc1cc2c(cc1O)C=[N+](C)CC2	0.182	-1.29 (inactive)	-0.527 (inactive)	-0.438 (inactive)	-0.811 (inactive)	-0.306	-0.152	-1.31	-1.25	1.65
C=C(CC1(CNP(=O)(c2ccccc2)c2ccccc2)CC1)c1ccccc1	0.0774	-0.649 (inactive)	0.366 (inactive)	-0.182 (inactive)	-0.418 (inactive)	-0.0187	0.102	-0.27	0.449	-1.31
CN1CCC(c2ccc(CO)cc2)=CC1c1cccs1 (stereo not given)	-0.113	-1.33 (inactive)	0.196 (inactive)	2.8 (inactive)	0.158 (inactive)	-0.511	-0.154	0.175	0.367	1.7
COC(=O)[C@H]1[C@H](c2ccccc2)C(=O)[C@]2(O)c3ccccc3O[C@@]12c1ccccc1	0.129	-0.962 (inactive)	-1.45 (inactive)	-0.161 (inactive)	-0.474 (inactive)	0.287	-0.101	0.202	0.163	0.615
COC(=O)[C@H]1[C@@H](O)[C@@]2(O)c3c(OC)cc(OC)cc3O[C@@]2(c2ccc(OC)cc2)[C@@H]1c1ccccc1	0.226	-4.75 (inactive)	-0.638 (inactive)	1.82 (inactive)	1.43 (inactive)	0.442	0.0054	0.0165	0.295	0.683
COC(=O)C1(C)C=C2C(=C(C)C(=O)C2C)CN1 (stereo not given)	-0.163	0.0631 (inactive)	-0.596 (inactive)	-0.182 (inactive)	3.71 (inactive)	-0.164	0.0442	0.219	-0.186	-0.473
OCc1ccc(C2=CC(C3CC3)N(Cc3sc4ccccc4c3Cl)CC2)cc1 (stereo not given)	0.074	-3.22 (inactive)	-0.259 (inactive)	7.14 (inactive)	-2.05 (inactive)	0.337	0.0028	0.771	0.679	1.65
c1ccc(-c2cc3c(nc2-c2ccccc2)CCNC3)cc1	-0.2	-0.207 (inactive)	0.346 (inactive)	0.291 (inactive)	-0.815 (inactive)	0.0291	0.0228	0.175	-0.256	-0.193
C[C@@H]1Cc2c(cnc3c2CN(C)CC3)CO1	0.0844	-1.38 (inactive)	-0.181 (inactive)	-0.258 (inactive)	-1.05 (inactive)	-0.179	-0.0523	0.742	1.12	1.71
O=P(c1ccccc1)(c1ccccc1)N1CC2(CC2)CC(O)(c2ccccc2)C1 (stereo not given)	0.323	-1.55 (inactive)	0.525 (inactive)	0.204 (inactive)	-0.927 (inactive)	0.386	0.309	-0.316	-0.276	-1.05
CN1CCc2nc(CO)c(CO)cc2C1	0.233	-0.0958 (inactive)	0.424 (inactive)	1.37 (inactive)	-0.0826 (inactive)	0.0991	0.0442	-0.0701	0.557	0.424
CCCC[C@@H]1C[C@H]1[C@@H](NP(=O)(c1ccccc1)c1ccccc1)c1ccc(Cl)cc1	0.0234	-0.971 (inactive)	-0.451 (inactive)	-0.379 (inactive)	-0.273 (inactive)	0.239	0.157	-1.53	-0.202	-1.29
COC(=O)NCC=Cc1nc(CCC=CC(=O)O[C@H]2CC3CC(=O)O[C@@H](C=CCC(C)C)C[C@@H]4CC[C@H](C)[C@@H](C[C@@H](OC)C[C@H](C2)O3)O4)co1	-0.335	-3.73 (inactive)	0.881 (inactive)	0.106 (inactive)	-1.96 (inactive)	-0.875	-0.159	-0.429	-0.653	0.0788
CCCc1cc2c(n1CCO)C(C)C1CN(C(=O)c3ccccc3)C(C)(C(=O)OC)C21 (stereo not given)	0.559	-0.938 (inactive)	0.251 (inactive)	1.74 (inactive)	0.444 (inactive)	1.04	0.414	0.726	1.02	-0.898
CCCc1cc2c(n1Cc1cccc(Cl)c1)C(C)C1CN(C(=O)c3ccccc3)C(C)(C(=O)OC)C21 (stereo not given)	0.318	-2.78 (inactive)	0.00978 (inactive)	0.0041 (inactive)	-1.1 (inactive)	0.78	0.138	-0.0514	1.27	-0.083

Source: PubChem BioAssay
